HT1080NT lethal: qHTS for induction of synthetic lethality in tumor cells producing 2HG: qHTS for the HT-1080-NT fibrosarcoma cell line; Potency, µM (series often up to 46.1 µM), without a hit: at the highest dose activity, negative = less viability, most hits filed as cytotoxic; HT-1080-NT fibrosarcoma viability, CellTiter-Glo ATP luminescence, 48 h; AID 686970, 2013; 1.6% of 360,000 active;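 further: NT is the 2HG producing partner of a matched IDH1 knockdown line; potency means the concentration at half of the fitted maximal effect; 0% = DMSO-treated cells and -100% = media-only wells without cells; nearly all actives have a fitted effect of over 55% in size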
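HT-1080-NT fibrosarcoma cells (2HG-overproducing), 750 cells/well in RPMI with 5% FBS, dosed after 2 h and incubated 48 h at 37C. CellTiter-Glo luminescence normalized to DMSO and no-cell wells; concentration-response curves fitted and classed.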
HT1080 IDH1KD tx: qHTS for induction of synthetic lethality in tumor cells producing 2HG: qHTS for the HT-1080-IDH1KD cell line | 2% of 360,000 active | Potency, µM (highest dose often 46.1 µM), for the others: top-dose activity, negative = toxicity, actives largely listed as cytotoxic | HT-1080 IDH1 knockdown viability, ATP luminescence, 48 h;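 further: potency means the concentration at half of the fitted maximal effect; 0% = DMSO wells and -100% = cell-free medium wells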
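IDH1KD HT-1080 cells, 750/well, RPMI + 5% FBS; compound pinned after 2 h settling; 48 h, 37 °C; CellTiter-Glo luminescence; % activity normalised to DMSO and no-cell wells; curves fitted, classed by r2 and efficacy.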
DT40 TDP1 CPT: qHTS for Inhibitors of human tyrosyl-DNA phosphodiesterase 1 (TDP1): qHTS in cells in presence of CPT; chicken DT40 Tdp1-/-;hTDP1 cells + 20 nM CPT, ATP luminescence, 48 h; Potency, µM (highest dose often 46.2 µM), without a hit: top-dose activity change, negative = growth inhibition, usual class: inhibitors; 12% of 420,000 active; further: potency means the concentration at half of the fitted maximal effect; nearly all actives have a fitted effect of over 55% in size
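Chicken DT40 Tdp1-/- cells complemented with human TDP1, 400 cells/well, exposed to compounds plus 20 nM camptothecin for at least 48 h at 37 C; viability read as ATP content by CellTiter-Glo luminescence.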
DT40 TDP1 no CPT: qHTS for Inhibitors of human tyrosyl-DNA phosphodiesterase 1 (TDP1): qHTS in cells in absence of CPT; DT40 Tdp1-/- hTDP1 cells, no CPT, ATP luminescence, 48 h; Potency, µM (top dose mostly 46.2 µM), for the others: top-dose activity change, negative = growth inhibition, usual class: inhibitors; 15% of 420,000 active; further: potency means the concentration at half of the fitted maximal effect; nearly all actives have a fitted effect of over 55% in size
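Seeded 400 DT40-hTDP1 cells/well (vehicle DMSO, no 20 nM CPT); pinned compounds; ≥48 hr at 37 °C; CellTiter-Glo luminescence as viability measure.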
IL-1B inflam inh: qHTS for Inhibitors of Inflammasome Signaling: IL-1-beta AlphaLISA Primary Screen; THP-1 LPS/ATP IL-1B secretion, AlphaLISA, 16 h; active compounds read low; activity change, % at 57.5 µM; 4.7% of 360,000 active; AID 743279, 2014; in the data active means activity change below about -50%; inconclusive means mostly about -30% to -49%
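Secreted IL-1B measured by AlphaLISA bead assay after 16 h compound exposure of THP-1 cells; compounds (final up to 57.5 uM) added 1 h before LPS (250 ng/mL) and ATP (1.25 mM) stimulation; lower signal means less secretion.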
Starred values were filed as active, the others as inactive; ? = inconclusive; . = not tested or not shown; ! = not active in a repeat; [ ] = dose if it differs, or a comment. This is a sample that favours compounds with a hit; in the whole collection about 19% have one here. Unless noted, the call rests on the fitted dose curve; in most records, active means well fitted curve in the direction sought with a large enough effect; inconclusive means small, poorly fitted or top-dose-only effect, or another doubt; inactive means no such curve, though single readings can be large; an effect the other way counts as inactive or inconclusive. Unless noted, on the % scale 0 is the no-effect control and ±100 the full control effect.

SMILES	HT1080NT lethal	HT1080 IDH1KD tx	DT40 TDP1 CPT	DT40 TDP1 no CPT	IL-1B inflam inh
CCN(CCNC(=O)C1CCN(Cc2nc(-c3ccc(Cl)cc3)oc2C)CC1)c1ccccc1	?	?	23.1µM*	18.4µM*	-53.7*
Cc1cc(NC(c2cccnc2)c2ccc3cccnc3c2O)no1 (stereo not drawn)	?	?	3.26µM*	3.66µM*	143.4
CCc1ccc(CNC(=O)CCn2ccc3cc(S(=O)(=O)N4CCCC4)ccc32)cc1	-28.4%	-27.0%	20.6µM*	?	-10.1
OCCN(Cc1ccccc1)C(=S)Nc1ccc(Cl)cc1Cl	-18.9%	-21.5%	?	?	-56.0*
NNC(=O)c1nc[nH]c1C(=O)Nc1ccccc1[N+](=O)[O-]	-25.2%	-10.2%	1.2%	?	17.6
CC1(C)CN(C2CCCCC2)C(=O)[C@H]1CC(=O)Nc1ccc(Br)cc1	17.5%	16.6%	?	18.4µM*	-28.1
CCOc1ccc(NC(=O)CN(C)C(=O)CCCOc2ccc(Br)cc2)cc1OCC	-3.6%	-12.9%	18.4µM*	?	-7.3
CCCCCCSc1ccc(-c2nc3cc(C)ccn3c2NC2CCCCC2)cc1	-0.4%	0.3%	18.4µM*	11.6µM*	-70.0*!
CCOc1ccc(NC(=O)CSc2oc(-c3ccc(F)cc3)nc2S(=O)(=O)c2ccc(C)cc2)cc1	.	.	5.8µM*	6.51µM*	.
O=C(N/N=C/c1cn(-c2ccccc2)nc1-c1cccs1)c1ccccc1F	-26.4%	?	16.4µM*	-120.2%	-11.8
O=C(Cc1cccc([N+](=O)[O-])c1)Nc1ccccc1	2.3%	0.6%	5.0%	1.5%	-6.7
Cc1c(C(=O)Nc2cnccn2)oc2ccccc12	-29.0%	?	11.6µM*	?	32.2
Cc1oc2c(c1C(=O)Nc1cccc3ccccc13)CCCC2	1.9%	9.7%	10.3µM*	13µM*	2.5
Clc1ccccc1C1CC(c2ccccc2)Nc2ncnn21 (stereo not drawn)	1.0%	-10.8%	14.6µM*	?	-2.5
c1ccc(Nc2nc(N3CCCCC3)nc(N3CCCCC3)n2)cc1	?	?	?	?	-11.4
CC(C)[C@H]1COCCS(=O)(=O)N1Cc1ccc(Cl)cc1	-3.9%	-2.0%	?	?	-4.4
COc1ccc(S(=O)(=O)Nc2cc3c4c(c2)CC(=O)N4CCC3)cc1OC	-2.3%	-2.2%	-21.5%	?	24.6
CCNC(=O)C1(C)CCCN(Cc2ccc(Oc3ccccc3)cc2)C1 (stereo not drawn)	17.5%	12.7%	13µM*	18.4µM*	-2.3
COc1ccc(C(=O)/C=C2/C(=O)Nc3ccccc32)cc1	?	?	9.2µM*	4.11µM*	?
Cc1ccc(NS(=O)(=O)c2cc3c4c(cccc4c2)C(=O)NC3=O)cc1	?	?	?	9.2µM*	13.6
Oc1ccc(Cl)cc1CNC1CCCCC1	-5.5%	-2.3%	-0.6%	?	?
CN(C)CCOc1ccccc1Cc1ccccc1	-25.3%	-1.7%	?	?	-16.6
O=C(c1ccc(O)c(Cl)c1)N1CCN(S(=O)(=O)c2ccccc2)CC1	0.2%	-7.3%	?	?	23.8
CO/N=C(\C(=O)N[C@@H]1C(=O)N2C(C(=O)[O-])=C(C[n+]3ccc(N)n3CCO)CS[C@H]12)c1csc(N)n1	.	.	3.4%	-6.6%	.
COc1ccc(NC(=O)CCNS(=O)(=O)c2ccc3c(c2)CC(C)N3C(=O)C2CC2)cc1 (stereo not drawn)	4.1%	0.7%	?	-28.4%	36.2
SMILES	HT1080NT lethal	HT1080 IDH1KD tx	DT40 TDP1 CPT	DT40 TDP1 no CPT	IL-1B inflam inh
O=C(CCC1CCCN(C(=O)C2=CCCC2)C1)N1CCN(c2ccccn2)CC1 (stereo not drawn)	22.5%	12.2%	-21.3%	23.1µM*	0.8
COc1ncnc2c1ncn2CCCN(CCCc1ccccc1)CCCn1cnc2c(OC)ncnc21	-12.4%	8.0%	-19.7%	?	-4.0
COc1cc(C=C2CN(C)C(=O)C2=O)ccc1O	0.6%	6.8%	15.0%	-3.8%	-16.5
COc1ccccc1N(CC(=O)N1CCN(c2ccccc2)CC1)S(=O)(=O)c1ccc(C)cc1	5.1%	-1.1%	18.4µM*	?	-7.9
CCOC(=O)C1=C(C)N=c2s/c(=C/c3cccc([N+](=O)[O-])c3O)c(=O)n2C1c1cc(OC)c(OC)c(OC)c1 (stereo not drawn)	-3.9%	4.0%	?	7.31µM*	19.4
Cc1cc(N=Cc2c(O)n(-c3ccc4c(c3)OCO4)c(=O)c3ccccc23)ccn1	?	?	18.4µM*	18.4µM*	?
C/C(N)=C(/C#N)C(=O)CSc1nc2ccccc2n1CC(C)C	-11.3%	-18.6%	10.8%	-26.1%	23.5
CCN(CC)S(=O)(=O)c1cccc(C(=O)N/N=C(\C)c2ccc(O)cc2O)c1	?	1.46µM*	4.61µM*	6.51µM*	92.6
Cc1ccc(NC(=S)N(CCN(C)C)C(C)c2ccco2)cc1C (stereo not drawn)	8.0%	12.9%	18.4µM*	?	-18.6
COc1ccc2c(c1)C=C([C@@H]1C[C@H]3CN(c4ccccc4)C(=O)[C@]34CCCN14)CO2	-1.0%	-0.5%	?	20.6µM*	-2.1
CC1CC(C)CN(C(=O)COC(=O)CNC(=O)C23CC4CC(CC(C4)C2)C3)C1 (stereo not drawn)	-0.2%	3.2%	4.1%	-4.4%	11.8
CCNC(=O)C1CCCN1C(=O)C(CCCN=C(N)N)NC(=O)C(CC(C)C)NC(=O)C(Cc1cn(Cc2ccccc2)cn1)NC(=O)C(Cc1ccc(O)cc1)NC(=O)C(CO)NC(=O)C(Cc1c[nH]c2ccccc12)NC(=O)C(Cc1cnc[nH]1)NC(=O)C1CCC(=O)N1 (stereo not drawn)	28.9%	11.9%	-1.9%	0.0%	17.2
COc1ccc(-c2nc3c(c(SCC(=O)N4CCCCC4)n2)Cc2c(CO)cnc(C)c2O3)cc1	.	.	2.59µM*	1.3µM*	.
Cc1ccc2c(c1)C(=O)C(=O)N2Cc1ccc(Cl)cc1	?	?	0.731µM*	0.92µM*	58.6
COc1cccc(C2=NOC(C(=O)NCc3ccccc3)C2)c1 (stereo not drawn)	?	?	5.17µM*	4.61µM*	0.0

High-throughput results deposited in PubChem by National Center for Advancing Translational Sciences (NCATS).
